From PubChem BioAssay AID1159580 (chemical genetic matrix, 2015)
Where “and” joins values, the source holds several entries; their conditions need not be identical. Equal entries are not always repeated. Screen size: about 5,500 compounds; about 2,000 (36%) were called active. Another 18% or so got no clear call; they are omitted. Some of the results follow. Values without a mark were called inactive. Cut-off read from the data, not from the text of the source: active = normalized growth mostly below about 0.91 (no sharp cut-off); inconclusive = no clear call, values can overlap the other calls; inactive = mostly above about 0.92.

Test: chemical genetic growth profiling, strain panel (AID 1159580);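 note: tested at 20 µM; growth read once vehicle control cultures reached saturation at 30 °C; 1 = growth at the plate median or of vehicle wells; lower values mean less growth of the strain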
Conditions: growth OD
[1] = S. cerevisiae deletion strains, locus YAL013W, strain DEP1, hits give low values
[2] = S. cerevisiae deletion strains, locus YBR229C, strain ROT2, hits give low values
[3] = S. cerevisiae deletion strains, locus YDL101C, strain DUN1, hits give low values
[4] = S. cerevisiae deletion strains, locus YDL134C, strain PPH21, hits give low values
[5] = S. cerevisiae deletion strains, locus YDR150W, strain NUM1, hits give low values
[6] = S. cerevisiae deletion strains, locus YEL061C, strain CIN8, hits give low values
[7] = S. cerevisiae deletion strains, locus YGR078C, strain PAC10, hits give low values
[8] = S. cerevisiae deletion strains, locus YGR229C, strain SMI1, hits give low values
[9] = S. cerevisiae deletion strains, locus YHR030C, strain SLT2, hits give low values
[10] = S. cerevisiae deletion strains, locus YHR087W, strain rtc3, hits give low values
[11] = S. cerevisiae deletion strains, locus YJL187C, strain SWE1, hits give low values
[12] = S. cerevisiae deletion strains, locus YJR043C, strain POL32, hits give low values
[13] = S. cerevisiae deletion strains, locus YJR075W, strain HOC1, hits give low values
[14] = S. cerevisiae deletion strains, locus YKL190W, strain CNB1, hits give low values
[15] = S. cerevisiae deletion strains, locus YLR039C, strain RIC1, hits give low values
[16] = S. cerevisiae deletion strains, locus YLR058C, strain SHM2 (second series), hits give low values
[17] = S. cerevisiae deletion strains, locus YLR085C, strain ARP6, hits give low values
[18] = S. cerevisiae deletion strains, locus YLR262C, strain YPT6, hits give low values
[19] = S. cerevisiae deletion strains, locus YML094W, strain GIM5, hits give low values
[20] = S. cerevisiae deletion strains, locus YMR219W, strain ESC1, hits give low values
[21] = S. cerevisiae deletion strains, locus YMR263W, strain SAP30, hits give low values
[22] = S. cerevisiae deletion strains, locus YMR307W, strain GAS1, hits give low values
[23] = S. cerevisiae deletion strains, locus YNL153C, strain GIM3, hits give low values
[24] = S. cerevisiae deletion strains, locus YNL298W, strain CLA4 (second series), hits give low values
[25] = S. cerevisiae deletion strains, locus YNL322C, strain KRE1, hits give low values
[26] = S. cerevisiae deletion strains, locus YNR030W, strain Alg12, hits give low values
[27] = S. cerevisiae deletion strains, locus YPL055C, strain LGE1, hits give low values
[28] = S. cerevisiae deletion strains, locus YPL241C, strain CIN2, hits give low values
[29] = S. cerevisiae deletion strains, locus YPR135W, strain CTF4, hits give low values
[30] = S. cerevisiae deletion strains, locus YCL061C, strain MRC1, hits give low values

SMILES: CC(=O)c1csc([N+](=O)[O-])c1
- normalized growth [1]: 1.01
- normalized growth [2]: 1.02
- normalized growth [3]: 0.951
- normalized growth [4]: 1
- normalized growth [5]: 0.921
- normalized growth [6]: 1.02
- normalized growth [7]: 0.975
- normalized growth [8]: 1.01
- normalized growth [9]: 1.08
- normalized growth [10]: 1.02
- normalized growth [11]: 0.983
- normalized growth [12]: 1
- normalized growth [13]: 0.99
- normalized growth [14]: 1.01
- normalized growth [15]: 1
- normalized growth [16]: 0.998
- normalized growth [17]: 0.89
- normalized growth [18]: 0.976
- normalized growth [19]: 1.02
- normalized growth [20]: 0.996
- normalized growth [21]: 1.01
- normalized growth [22]: 1.03
- normalized growth [23]: 0.947
- normalized growth [24]: 1.02
- normalized growth [25]: 1.01
- normalized growth [26]: 1.02
- normalized growth [27]: 0.996
- normalized growth [28]: 1.09
- normalized growth [29]: 0.988

SMILES: c1ccc(C2CN3CCSC3=N2)cc1 (centres undefined)
- normalized growth (S. cerevisiae deletion strains, locus YAL040C, strain CLN3, hits give low values): 0.985 and 1
- normalized growth (S. cerevisiae deletion strains, locus YCL061C, strain MRC1 (second series), hits give low values): 0.997 and 1.02
- normalized growth (S. cerevisiae deletion strains, locus YDR363W, strain ESC2, hits give low values): 1.02 and 1.04
- normalized growth (S. cerevisiae deletion strains, locus YER002W, strain NOP16, hits give low values): 0.991 and 1.03
- normalized growth [7]: 1
- normalized growth [8]: 1.04
- normalized growth [13]: 1.04 and 1.01
- normalized growth [21]: 1.01
- normalized growth [22]: 1.02 and 1
- normalized growth [23]: 1.02
- normalized growth (S. cerevisiae deletion strains, locus YNL175C, strain NOP13, hits give low values): 0.984 and 1
- normalized growth (S. cerevisiae deletion strains, locus YNL197C, strain WHI3, hits give low values): 0.977 and 1.01
- normalized growth (S. cerevisiae deletion strains, locus YNL224C, strain SQS1, hits give low values): 0.999 and 1.01
- normalized growth [25]: 1.02
- normalized growth (S. cerevisiae deletion strains, locus YOR083W, strain WHI5 (second series), hits give low values): 0.983 and 1.03
- normalized growth [27]: 1.05

SMILES: Cc1cccc(N2C(=O)C3C4C=CC(C4)C3C2=O)n1 (centres undefined)
- normalized growth [1]: 0.994
- normalized growth [2]: 0.993
- normalized growth [30]: 0.985
- normalized growth [3]: 0.989
- normalized growth [5]: 0.987
- normalized growth [6]: 0.987
- normalized growth [7]: 1.01
- normalized growth [9]: 0.999
- normalized growth [10]: 0.971
- normalized growth [11]: 0.995
- normalized growth [12]: 1.01
- normalized growth [13]: 0.989
- normalized growth [14]: 0.991
- normalized growth [15]: 0.977
- normalized growth [16]: 0.992
- normalized growth [17]: 0.987
- normalized growth [18]: 0.998
- normalized growth [19]: 0.983
- normalized growth [20]: 0.992
- normalized growth [21]: 0.987
- normalized growth [23]: 1
- normalized growth [24]: 1.01
- normalized growth [25]: 1.01
- normalized growth [26]: 1
- normalized growth [27]: 0.991
- normalized growth [28]: 1.01
- normalized growth [29]: 1.03
- normalized growth (S. cerevisiae strains, strain wild type, hits give low values): 0.999

SMILES: Cc1cccc(NCN2C(=O)CCC2=O)n1
- normalized growth [1]: 0.968
- normalized growth [2]: 0.996
- normalized growth [3]: 0.956
- normalized growth [5]: 0.959
- normalized growth [6]: 0.982
- normalized growth [7]: 0.965
- normalized growth [9]: 0.821
- normalized growth [10]: 1.06
- normalized growth [12]: 0.972
- normalized growth [13]: 0.987
- normalized growth [15]: 0.643 (active)
- normalized growth [16]: 0.97
- normalized growth [17]: 0.95
- normalized growth [18]: 0.572 (active)
- normalized growth [19]: 0.932
- normalized growth [20]: 0.992
- normalized growth [21]: 1.01
- normalized growth [22]: 1.22
- normalized growth [23]: 0.98
- normalized growth [24]: 0.938
- normalized growth [25]: 0.983
- normalized growth [26]: 0.977
- normalized growth [27]: 1
- normalized growth [28]: 0.96
- normalized growth [29]: 0.978

SMILES: O=C1CCC(=O)N1CNc1ccccc1OC(F)(F)F
- normalized growth [1]: 0.968
- normalized growth [2]: 0.994
- normalized growth [30]: 1.01
- normalized growth [3]: 0.963
- normalized growth [4]: 0.999
- normalized growth [5]: 1.02
- normalized growth [6]: 0.984
- normalized growth [7]: 0.996
- normalized growth [8]: 0.998
- normalized growth [9]: 1.04
- normalized growth [10]: 0.989
- normalized growth [11]: 1
- normalized growth [12]: 1
- normalized growth [13]: 0.997
- normalized growth [14]: 0.999
- normalized growth [15]: 0.991
- normalized growth [16]: 0.992
- normalized growth [17]: 1.02
- normalized growth [18]: 1.05
- normalized growth [19]: 1.02
- normalized growth [20]: 0.993
- normalized growth [21]: 1.03
- normalized growth [22]: 1.2
- normalized growth (S. cerevisiae deletion strains, locus YNL128W, strain TEP1, hits give low values): 0.993
- normalized growth [23]: 1.01
- normalized growth [24]: 0.971
- normalized growth [25]: 0.983
- normalized growth [26]: 1
- normalized growth [27]: 1.07
- normalized growth [28]: 1.02
- normalized growth [29]: 0.92
